In PubChem BioAssay (EPA / NIEHS):
Several values for one entry are separate records, joined by “and”; a condition that tells them apart may be missing. Identical values can stand only once. Activity calls are given as the source filed them. Rule for the calls: active = hit-call score of the fitted dose curve at least 0.9, where 1 is the maximum; inactive = score below 0.9.

Tests used:
[1] = BSK_hDFCGF_SRB: Viability Assessment in the BioMAP Diversity Plus: hDFCGF Assay (AID 2283061); conditions: primary human foreskin fibroblasts;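 note: cells exposed to compound for 24 h before the read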
Method in brief: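 Cells were dosed with test chemical, cultured 24 h, fixed with 10% TCA, then stained with 0.1% SRB and read at 560 nm. The fibroblasts were human foreskin primary cells, and DMSO served as baseline.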

[2] = read-out: TIMP metallopeptidase inhibitor 1 (TIMP1), TIMP1 (gene 7076); assay: BSK_hDFCGF_TIMP1: BioMAP Diversity Plus: hDFCGF Assay for TIMP metallopeptidase inhibitor 1 (TIMP1) Biomarker Activity (AID 2283062); conditions: primary human foreskin fibroblasts; actives raise or lower the signal
Method in brief: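 Fibroblasts from human foreskin are treated with test chemical and harvested at 24 h. TIMP-1 is quantified by ELISA, and gain or loss of signal is scored against DMSO.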

[3] = read-out: Matrix Metallopeptidase 1 (MMP1), MMP1 (gene 4312); assay: BSK_hDFCGF_MMP1: BioMAP Diversity Plus: hDFCGF Assay for Matrix Metallopeptidase 1 (MMP1) Biomarker Activity (AID 2283064); conditions: primary human foreskin fibroblasts; actives raise or lower the signal
Method in brief: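 Human foreskin fibroblasts exposed to chemical for 24 h; MMP1 detected by ELISA, with DMSO as baseline for bidirectional fitting.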

[4] = read-out: Vascular cell adhesion molecule 1 (VCAM1), VCAM1 (gene 7412); assay: BSK_hDFCGF_VCAM1: BioMAP Diversity Plus: hDFCGF Assay for Vascular cell adhesion molecule 1 (VCAM1) Biomarker Activity (AID 2283065); conditions: primary human foreskin fibroblasts; actives raise or lower the signal;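 for AC50: VCAM-1 protein level quantified by ELISA after 24 h chemical exposure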
Method in brief: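 Cells are dosed, cultured for 24 h, then VCAM-1 is quantified by ELISA; signal increases and decreases are both fitted relative to DMSO.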

[5] = read-out: Plasminogen activator inhibitor-1 (PAI1), SERPINE1 (gene 5054); assay: BSK_hDFCGF_PAI1: BioMAP Diversity Plus: hDFCGF Assay for Plasminogen activator inhibitor-1 (PAI1) Biomarker Activity (AID 2283066); conditions: primary human foreskin fibroblasts; actives raise or lower the signal
Method in brief: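 PAI-1 levels in human dermal foreskin fibroblasts were quantified by ELISA 24 h after dosing, with gain or loss analysed against DMSO. Overt cytotoxicity was checked by sulforhodamine B total-protein staining in parallel cultures.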

[6] = read-out: Intercellular Adhesion Molecule 1 (ICAM1), ICAM1 (gene 3383); assay: BSK_KF3CT_ICAM1: BioMAP Diversity Plus: KF3CT Assay for Intercellular Adhesion Molecule 1 (ICAM1) Biomarker Activity (AID 2283067); conditions: primary human keratinocytes with fibroblasts; actives raise or lower the signal
Method in brief: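 Dose the keratinocyte/fibroblast co-culture, wait 24 h, measure ICAM-1 by ELISA, then fit increases or decreases against DMSO. Cytotoxicity is checked in parallel cultures by SRB total-protein staining.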

[7] = read-out: Interleukin-1 alpha (IL1a), IL1A (gene 3552); assay: BSK_KF3CT_IL1a: BioMAP Diversity Plus: KF3CT Assay for Interleukin-1 alpha (IL1a) Biomarker Activity (AID 2283070); conditions: primary human keratinocytes with fibroblasts; actives raise or lower the signal
Method in brief: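 Readout is IL-1a level by ELISA, compared bidirectionally with DMSO as baseline. Cells: human keratinocytes co-cultured with foreskin fibroblasts, harvested 24 h post-dose.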

[8] = read-out: C-C motif chemokine 2 (Homo sapiens) (UniProt P13500); assay: BSK_KF3CT_MCP1: BioMAP Diversity Plus: KF3CT Assay for Monocyte Chemoattractant Protein 1 (MCP1/CCL2) Biomarker Activity (AID 2283073); conditions: primary human keratinocytes with fibroblasts; actives raise or lower the signal
Method in brief: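 Keratinocytes and foreskin fibroblasts were co-cultured, dosed with chemical, and sampled 24 h later. MCP-1 was quantified by ELISA, and the endpoint was analyzed with bidirectional fitting using DMSO as negative control.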

[9] = read-out: Matrix Metallopeptidase 9 (MMP9), MMP9 (gene 4318); assay: BSK_KF3CT_MMP9: BioMAP Diversity Plus: KF3CT Assay for Matrix Metallopeptidase 9 (MMP9) Biomarker Activity (AID 2283074); conditions: primary human keratinocytes with fibroblasts; actives raise or lower the signal;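 for AC50: MMP9 protein level quantified by ELISA in the co-culture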
Method in brief: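 Values come from bidirectional fitting relative to DMSO of MMP-9 levels, which were measured by ELISA. Measurements were taken 24 h after chemical dosing of a keratinocyte and foreskin fibroblast co-culture.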

[10] = read-out: urokinase plasminogen activator (uPA), PLAU (gene 5328); assay: BSK_KF3CT_uPA: BioMAP Diversity Plus: KF3CT Assay for urokinase plasminogen activator (uPA) Biomarker Activity (AID 2283075); conditions: primary human keratinocytes with fibroblasts; actives raise or lower the signal
Method in brief: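 Values derive from bidirectional fitting against DMSO controls. Keratinocyte/foreskin fibroblast co-cultures received chemical; 24 h later uPA was detected by ELISA, with SRB total-protein staining in parallel wells for overt cytotoxicity.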

CD40, CD40 (gene 958) = assay: BSK_LPS_CD40: BioMAP Diversity Plus: LPS Assay for CD40 Biomarker Activity (AID 2283076); conditions: primary human HUVEC with PBMC; actives raise or lower the signal
Method in brief: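 CD40 signal, measured by ELISA, is fitted in both directions relative to DMSO vehicle. The system is an LPS-driven human vascular primary co-culture of endothelial cells and PBMC, sampled 24 h after compound addition.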

[11] = read-out: E-selectin (Homo sapiens) (UniProt P16581); assay: BSK_LPS_Eselectin: BioMAP Diversity Plus: LPS Assay for Eselectin Biomarker Activity (AID 2283077); conditions: primary human HUVEC with PBMC; actives raise or lower the signal
Method in brief: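 Signal of E-selectin, detected by ELISA, served as the endpoint; cells were umbilical vein endothelium with PBMC, read 24 h after treatment. DMSO defined baseline, and both increases and decreases were fitted.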

[12] = read-out: Interleukin-8 (IL8), CXCL8 (gene 3576); assay: BSK_LPS_IL8: BioMAP Diversity Plus: LPS Assay for Interleukin-8 (IL8) Biomarker Activity (AID 2283078); conditions: primary human HUVEC with PBMC; actives raise or lower the signal
Method in brief: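 Endothelial cells and PBMC from human donors are co-cultured, treated with chemicals and LPS, then assayed for IL-8 by ELISA after 24 h. Parallel SRB staining (0.1% SRB after 10% TCA fixation, 560 nm) flags cytotoxicity.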

[13] = BSK_LPS_SRB: Viability Assessment in the BioMAP Diversity Plus: LPS Assay (AID 2283079); conditions: primary human HUVEC with PBMC;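 note: total protein by sulforhodamine B absorbance as a cytotoxicity measure; measured one day after compound addition; fitted in both directions against DMSO so loss or gain of signal counts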
Method in brief: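 Overt cytotoxicity was gauged by sulforhodamine B total-protein staining in a primary human vascular endothelial and mononuclear cell co-culture 24 h post-dosing. Activity was fitted in both directions relative to DMSO.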

[14] = read-out: Interleukin-1 alpha (IL1a), IL1A (gene 3552); assay: BSK_LPS_IL1a: BioMAP Diversity Plus: LPS Assay for Interleukin-1 alpha (IL1a) Biomarker Activity (AID 2283080); conditions: primary human HUVEC with PBMC; actives raise or lower the signal
Method in brief: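 Measured: IL-1 alpha via ELISA at 24 h in LPS-activated human umbilical vein endothelium–PBMC co-culture. Baseline: DMSO, bidirectional fitting.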

[15] = read-out: TIMP metallopeptidase inhibitor 2 (TIMP2), TIMP2 (gene 7077); assay: BSK_KF3CT_TIMP2: BioMAP Diversity Plus: KF3CT Assay for TIMP metallopeptidase inhibitor 2 (TIMP2) Biomarker Activity (AID 2283071); conditions: primary human keratinocytes with fibroblasts; actives raise or lower the signal
Method in brief: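 TIMP-2 measured by ELISA at 24 h in human keratinocyte/fibroblast primary co-cultures exposed to chemicals. Both increases and decreases were fitted against DMSO. Parallel cultures were stained with SRB for total protein as an overt-cytotoxicity check.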

[16] = BSK_KF3CT_SRB: Viability Assessment in the BioMAP Diversity Plus: KF3CT Assay (AID 2283069); conditions: primary human keratinocytes with fibroblasts;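 note: fitted for both signal gain and loss against DMSO baseline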
Method in brief: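 Overt cytotoxicity is assessed as total protein by sulforhodamine B staining in parallel human skin co-cultures at 24 h after dosing. DMSO serves as negative control and baseline.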

[17] = read-out: Transforming growth factor beta 1 (TGFb1), TGFB1 (gene 7040); assay: BSK_KF3CT_TGFb1: BioMAP Diversity Plus: KF3CT Assay for Transforming growth factor beta 1 (TGFb1) Biomarker Activity (AID 2283072); conditions: primary human keratinocytes with fibroblasts; actives raise or lower the signal
Method in brief: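 ELISA quantifies TGF-b1 at 24 h post-dose in a primary human skin co-culture of keratinocytes and fibroblasts, with gain or loss judged against DMSO. Parallel SRB total-protein staining flags overt cytotoxicity.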

[18] = read-out: Interferon-gamma inducible Protein 10 (IP10), CXCL10 (gene 3627); assay: BSK_KF3CT_IP10: BioMAP Diversity Plus: KF3CT Assay for Interferon-gamma inducible Protein 10 (IP10) Biomarker Activity (AID 2283068); conditions: primary human keratinocytes with fibroblasts; actives raise or lower the signal
Method in brief: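 Human keratinocyte plus foreskin fibroblast primary co-culture exposed to test chemical for 24 h; IP-10 measured by ELISA. Concentration-response fitted bidirectionally against DMSO control as baseline.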

Measured: AC50

Sequence of E-selectin (Homo sapiens) (P16581 whole entry, looked up): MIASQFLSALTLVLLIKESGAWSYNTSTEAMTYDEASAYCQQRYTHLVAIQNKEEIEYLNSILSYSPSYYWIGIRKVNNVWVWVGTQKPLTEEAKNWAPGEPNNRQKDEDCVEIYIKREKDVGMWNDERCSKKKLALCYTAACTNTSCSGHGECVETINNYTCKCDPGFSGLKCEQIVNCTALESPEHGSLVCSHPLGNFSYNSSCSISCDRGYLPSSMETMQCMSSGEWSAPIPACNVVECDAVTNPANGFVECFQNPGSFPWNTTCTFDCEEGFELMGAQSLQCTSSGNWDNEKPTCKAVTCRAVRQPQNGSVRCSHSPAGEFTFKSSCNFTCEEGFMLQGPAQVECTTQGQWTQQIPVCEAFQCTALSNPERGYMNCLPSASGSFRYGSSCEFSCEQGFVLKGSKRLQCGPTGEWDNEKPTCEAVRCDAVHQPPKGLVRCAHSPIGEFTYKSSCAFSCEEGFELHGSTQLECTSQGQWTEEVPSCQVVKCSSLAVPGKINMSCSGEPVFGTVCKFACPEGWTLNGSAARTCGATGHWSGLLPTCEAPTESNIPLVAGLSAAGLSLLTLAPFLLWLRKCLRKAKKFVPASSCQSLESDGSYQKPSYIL

C=CC(=C)CC/C=C(\C)CCC=C(C)C
inactive: [1] | [2] | [3] | [4] | [5] | [6] | [7] | [8] | [9] | [10] | CD40, CD40 (gene 958) | [11] | [12] | [13] | [14]

CCCCCc1ccc(O)cc1
active: [1] 28.9 µM | [2] 20 µM | [3] 20 µM | [4] 15.2 µM | [5] 28.5 µM | [6] 27.6 µM | [7] 20 µM | [8] 9.12 µM | [9] 20 µM | [10] 14.8 µM | CD40, CD40 (gene 958) 29.5 µM | [11] 31.4 µM | [12] 36.1 µM | [13] 28.4 µM

O=C(O)C(F)(F)OC(F)(F)C(F)(F)OC(F)(F)C(F)(F)OC(F)(F)C(F)(F)C(F)(F)C(F)(F)F
active: [1] 8.7 µM and 8.8 µM | [2] 10.6 µM and 8.08 µM | [3] 7.6 µM and 8.44 µM | [4] 7.84 µM and 6.66 µM | [5] 11.4 µM | [6] 20.7 µM and 21.8 µM | [7] 14.2 µM and 11.1 µM | [15] 8.14 µM and 7.33 µM | [8] 8.05 µM and 8.01 µM | [9] 8.13 µM and 8.24 µM | [10] 14.5 µM and 15.7 µM | CD40, CD40 (gene 958) 30 µM and 36.5 µM | [11] 54.1 µM and 50.8 µM | [12] 47.5 µM and 26 µM | [13] 54.4 µM and 50.9 µM | [14] 44.4 µM and 40.1 µM

O=P(O)(O)CCC(F)(F)C(F)(F)C(F)(F)C(F)(F)C(F)(F)C(F)(F)F
inactive: [1] | [2] | [3] | [4] | [5] | [6] | [16] | [7] | [8] | [9] | [10] | CD40, CD40 (gene 958) | [11] | [12] | [13]

COC1=CC(=O)C[C@@H](C)[C@]12Oc1c(Cl)c(OC)cc(OC)c1C2=O
inactive: [1] | [2] | [3] | [4] | [6] | [16] | [15] | [17] | [10] | CD40, CD40 (gene 958) | [11] | [12] | [13]
active: [5] 0.497 µM | [7] 1.98 µM | [8] 0.119 µM | [9] 0.572 µM

O=C1NS(=O)(=O)c2ccccc21
inactive: [1] | [2] | [3] | [4] | [5] | [6] | [7] | [8] | [9] | [10] | CD40, CD40 (gene 958) | [11] | [12] | [13]

N=C(N)c1ccc(OCCCCCOc2ccc(C(=N)N)cc2)cc1
inactive: [6] | [18] | [16] | [7] | [8] | [9] | [10] | CD40, CD40 (gene 958) | [11] | [13]
active: [1] 25.8 µM | [2] 27.2 µM | [4] 28.1 µM | [5] 28.5 µM | [12] 12.7 µM

CC[N+](CC)(CC)Cc1ccccc1
inactive: [1] | [2] | [3] | [4] | [5] | [6] | [16] | [7] | [15] | [8] | [9] | [10] | CD40, CD40 (gene 958) | [11] | [12] | [13]

C=COC(=O)C(C)(C)CCCCCC
active: [1] 37.5 µM | [2] 28.5 µM | [3] 3.97 µM | [4] 30.2 µM | [5] 30.3 µM | [6] 37.2 µM | [7] 30.9 µM | [8] 25.9 µM | [9] 33 µM | [10] 28 µM | CD40, CD40 (gene 958) 31.7 µM | [11] 30.6 µM | [12] 33.1 µM | [13] 34.6 µM

O=C(NCc1ncc(C(F)(F)F)cc1Cl)c1c(Cl)cccc1Cl
inactive: [1] | [2] | [3] | [4] | [5] | [6] | [7] | [8] | [9] | [10] | CD40, CD40 (gene 958) | [11] | [12] | [13]

COc1cc(OC)nc(NC(=O)NS(=O)(=O)Nc2ccccc2C(=O)N(C)C)n1
active: [12] 0.055 µM
inactive: [1] | [2] | [3] | [4] | [5] | [6] | [16] | [7] | [8] | [9] | [10] | CD40, CD40 (gene 958) | [11] | [13]

O=C(NO)c1ccccc1
inactive: [1] | [2] | [3] | [4] | [5] | [6] | [16] | [7] | [15] | [8] | [9] | [10] | CD40, CD40 (gene 958) | [11] | [12] | [13]

NC(=NCCCCCCN=C(N)/N=C(\N)Nc1ccc(Cl)cc1)/N=C(\N)Nc1ccc(Cl)cc1
active: [1] 4.77 µM | [2] 6.5 µM | [3] 7.45 µM | [4] 5.46 µM | [5] 3.67 µM | [6] 7.53 µM | [7] 4.32 µM | [15] 5.01 µM | [8] 6.01 µM | [9] 2.67 µM | [10] 4.99 µM | CD40, CD40 (gene 958) 5.33 µM | [12] 2.36 µM | [13] 5.33 µM
